Data as given in PubChem BioAssay.

Target: Follistatin-related protein 3 (Homo sapiens) (UniProt O95633)
Assay: compounds binding follistatin-related protein 3 – biochemical, small-molecule microarray, 635 nm fluorescence, primary screen (AID 1105);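 note: score merges emission near 667 nm and signal to noise per printed spot across three slides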
Conditions: FSTL3 binding, higher = more signal

Chain of Follistatin-related protein 3 (Homo sapiens) (O95633 whole entry, looked up): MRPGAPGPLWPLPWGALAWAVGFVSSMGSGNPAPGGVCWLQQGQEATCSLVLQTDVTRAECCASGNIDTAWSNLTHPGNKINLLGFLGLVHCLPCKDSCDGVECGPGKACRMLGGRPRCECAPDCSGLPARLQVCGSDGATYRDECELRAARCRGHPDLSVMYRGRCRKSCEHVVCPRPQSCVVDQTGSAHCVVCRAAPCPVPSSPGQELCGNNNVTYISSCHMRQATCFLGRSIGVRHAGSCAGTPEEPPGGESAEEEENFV

Structure (SMILES)	composite z-score
CC(C)(C)OC(=O)CC[C@]1(C(=O)NCCN2CCOCC2)N=C(c2ccc(OCCCO)cc2)O[C@H]1c1ccccc1	-0.713
C=CC[C@@]12N=C(c3ccc(OCCCO)cc3)O[C@@H]1c1ccccc1N(CCS(=O)(=O)c1ccccc1)C2=O	1.19
CCOC(=O)C[C@H]1[C@H](OC(=O)c2ccccc2-c2ccccc2)[C@@H](NC(=O)CC(C)C)c2cc(OCCCO)ccc2N1C(=O)c1ccc2ccccc2n1	0.368
COc1ccc(C(O)C2C=CC3C(=O)N(c4ccccc4)C(=O)C3N2Nc2ccccc2)cc1OCc1ccccc1 (stereo not drawn)	1.29
NCCCCCNC(=O)[C@@H]1C[C@@H]2C(=O)N[C@@H](CCCCN)C(=O)N2[C@@H]1c1cccc(OCCO)c1	1.44
CCCCC(CC)C(O)C1C=CC2C(=O)N(c3ccccc3)C(=O)C2N1Nc1ccc([N+](=O)[O-])cc1 (stereo not drawn)	1.34
CC(C)(C)OC(=O)CC[C@]1(C(=O)O)N=C(c2ccc(OCCCO)cc2)O[C@H]1c1ccccc1CN=[N+]=[N-]	-0.507
C=C(/C(=C/C[C@@H](OC(=O)c1ccncc1)c1ccccc1OCCO)c1cc(C(=O)OC)ccc1OC)C(C)C	0.467
O=C1O[C@@H](c2ccccc2)[C@@H](c2ccccc2)N2[C@@H](c3ccccc3OCCO)[C@]3(C(=O)Nc4ccccc43)[C@@H](C(=O)NC[C@H](O)c3ccccc3)[C@H]12	0.0805
COCCOC(=O)N1C(=O)[C@@]2(c3cc(C#CC4(O)CCCCCC4)ccc31)[C@H](c1ccccc1OCCO)N1[C@H](c3ccccc3)[C@H](c3ccccc3)OC(=O)[C@H]1[C@@H]2C(N)=O	1.14
O=c1cccc(-c2cccc(Cl)c2)o1	0.149
COCCOC(=O)N1C(=O)[C@@]2(c3cc(C#CC4=CCCCC4)ccc31)[C@H](C(=O)N1CCN(c3ncccn3)CC1)[C@H]1C(=O)O[C@H](c3ccccc3)[C@H](c3ccccc3)N1[C@@H]2c1ccc(O)cc1	1.14
COCC(=C=CC[C@H](O)c1ccc(OCCO)cc1)C[C@H](O)COCc1ccccc1	0.944
C=C[C@@H](COC(C)=O)NS(=O)(=O)c1ccc(Br)cc1	0.412
O=C1C2C=CC(C(O)c3cc(C(F)(F)F)cc(C(F)(F)F)c3)N(Nc3ccc([N+](=O)[O-])cc3)C2C(=O)N1c1ccccc1 (stereo not drawn)	1.39
CC(=O)NCCCC[C@@H]1NC(=O)[C@@H]2C[C@H](C(=O)O)[C@H](c3ccc(O)cc3)N2C1=O	-1.98
COCCOC(=O)N1C(=O)[C@@]2(c3cc(C#CC4=CCCCC4)ccc31)[C@H](c1ccc(O)cc1)N1[C@H](c3ccccc3)[C@H](c3ccccc3)OC(=O)[C@H]1[C@@H]2C(=O)Nc1nc2ccccc2s1	1.19
CC(C)CNC(=O)[C@@H]1c2ccccc2C(=O)N(Cc2cc(F)cc(C(F)(F)F)c2)[C@H]1c1ccc(CO)cc1	0.328
C=C(C(=O)CC[C@H](OC(C)=O)c1cccc(OCCO)c1)C(C)C	-0.835
O=C1O[C@@H](c2ccccc2)[C@@H](c2ccccc2)N2[C@@H](c3ccc(O)cc3)[C@]3(C(=O)Nc4ccc(C#CCCO)cc43)[C@@H](C(=O)NC[C@H](O)c3ccccc3)[C@H]12	-0.802
CCCN1C(=O)[C@]2(Cc3ccccc3)N=C(c3ccc(OCCCO)cc3)O[C@@H]2c2ccccc21	0.928
C[C@H]1C2=C3C(CC[C@H]4C(OCc5ccc(F)cc5C(F)(F)F)OC[C@](C)([C@@H]34)N(C(=O)OC(C)(C)C)C2)C2COC(=O)OCC21 (stereo partly drawn)	0.768
O=C1c2ccccc2[C@](Cc2ccccc2I)(C(=O)NCCN2CCOCC2)[C@H](c2ccc(CO)cc2)N1Cc1ccccc1	1.04
COC(=O)[C@@]1(Cc2ccc(OC)cc2)[C@H]2c3cc(C(=O)N(C)C)n(Cc4nc5ccccc5[nH]4)c3C[C@H]2CN1C(=O)c1ccccc1	1.35
C[C@]1(C(=O)NC2CC2)c2ccccc2C(=O)N(Cc2ccc(OC(F)(F)F)cc2)[C@H]1c1ccc(CO)cc1	-0.409
CN(C)CCCNC(=O)[C@@H]1c2ccccc2C(=O)N(CC23CC4CC(CC(C4)C2)C3)[C@H]1c1ccc(CO)cc1	1.15
CC1CC/C=C\[C@H]2OC34C=CCN(C(C)C)C(=O)[C@H]3N(CCCCCO)C(=O)[C@@H]4C2C(=O)O1 (stereo partly drawn)	-1.05
C=CCOC(=O)[C@H]1[C@@H]2C(=O)O[C@@H](c3ccccc3)[C@@H](c3ccccc3)N2[C@@H](c2ccc(OCCOC(=O)[C@H]3C[C@H]4C(=O)N[C@@H](Cc5ccccc5)C(=O)N4[C@H]3c3cccc(OCCO)c3)cc2)[C@]12C(=O)Nc1ccc(I)cc12	1.29
